Data as given in PubChem BioAssay (EPA / NIEHS).
Where “and” joins values, the source holds several entries; their conditions need not be identical. Equal entries are not always repeated. Calls of active or inactive are those of the source. Rule for the calls: active = hit-call score of the fitted dose curve at least 0.9, where 1 is the maximum; inactive = score below 0.9.

Experiments:
[1] = ATG_ISRE_CIS: Attagene CIS-FACTORIAL HepG2 Assay for human Interferon Regulatory Factor 1 (IRF1) binding to an Interferon-Stimulated Response Element (ISRE) (AID 2282948); settings: HepG2 ISRE cis-reporter (Attagene), mRNA transcription readout; actives raise or lower the signal
In short: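 Transiently transfected HepG2 cells carrying cis-element reporter units, dosed 24 hours. Reporter mRNA quantified by RT-PCR, fluorescent primer extension, HpaI digestion and capillary electrophoresis. Bidirectional fitting relative to DMSO.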

[2] = ATG_M_32_CIS: Attagene CIS-FACTORIAL HepG2 Assay for M32 Transcription Factor (Internal Marker) (AID 2282949); settings: HepG2 Attagene cis-factorial M32 reporter, mRNA; actives raise or lower the signal;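 note: background control marker of the multiplexed CIS panel rather than a real target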
In short: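 Internal background marker read-out: RT-PCR/capillary electrophoresis fluorescence of reporter transcripts from transiently transfected HepG2 cells after 24 h chemical exposure. Activity fitted bidirectionally relative to DMSO negative control.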

[3] = ATG_M_06_CIS: Attagene CIS-FACTORIAL HepG2 Assay for M06 Transcription Factor (Internal Marker) (AID 2282950); settings: HepG2 Attagene CIS-FACTORIAL M06 internal marker reporter; actives raise or lower the signal
In short: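 Serves as a background control readout. Transfected HepG2 exposed to compounds for 24 h, then reporter transcripts quantified by fluorescent RT-PCR and capillary electrophoresis. Both directions fitted against DMSO baseline.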

[4] = target: Heat shock factor protein 1 (Homo sapiens) (UniProt Q00613); assay: ATG_HSE_CIS: Attagene CIS-FACTORIAL HepG2 Assay for human Heat Shock Transcription Factor 1 (HSE) (AID 2282953); settings: HepG2 HSE cis-reporter, Attagene RNA transcription; actives raise or lower the signal
Sequence of Heat shock factor protein 1 (Homo sapiens) (Q00613 whole entry, looked up): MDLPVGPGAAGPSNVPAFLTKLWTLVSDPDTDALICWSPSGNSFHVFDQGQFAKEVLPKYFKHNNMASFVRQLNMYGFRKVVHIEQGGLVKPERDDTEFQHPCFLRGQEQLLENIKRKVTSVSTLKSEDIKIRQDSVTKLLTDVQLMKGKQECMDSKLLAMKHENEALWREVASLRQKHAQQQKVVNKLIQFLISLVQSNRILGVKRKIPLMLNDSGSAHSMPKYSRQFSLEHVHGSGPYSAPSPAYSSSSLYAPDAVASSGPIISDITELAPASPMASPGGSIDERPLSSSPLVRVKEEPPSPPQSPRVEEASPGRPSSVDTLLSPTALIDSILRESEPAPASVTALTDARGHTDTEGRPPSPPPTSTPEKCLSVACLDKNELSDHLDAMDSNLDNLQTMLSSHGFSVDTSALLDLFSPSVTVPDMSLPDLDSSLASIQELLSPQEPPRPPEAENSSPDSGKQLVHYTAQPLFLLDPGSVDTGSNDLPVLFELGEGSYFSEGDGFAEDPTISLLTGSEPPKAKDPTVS
In short: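 Endogenous transcription factor activity in transiently transfected HepG2, read as reporter mRNA by RT-PCR with fluorescent capillary electrophoresis after 24 h. Gain or loss of signal fitted versus DMSO baseline.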

[5] = ATG_MRE_CIS: Attagene CIS-FACTORIAL HepG2 Assay for human Metal Responsive Element (MRE) (AID 2282954); settings: HepG2 MRE cis-reporter transcription, Attagene multiplex; actives raise or lower the signal
In short: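 HepG2 cells transiently transfected with multiple cis-element reporter units measure endogenous MTF1-driven transcription. After 24 h compound exposure, reporter mRNA is quantified by RT-PCR with 6-FAM labelling, HpaI digestion and capillary electrophoresis; bidirectional fits versus DMSO.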

[6] = target: Paired box protein Pax-6 (Homo sapiens) (UniProt P26367); assay: ATG_Pax6_CIS: Attagene CIS-FACTORIAL HepG2 Assay for human Paired Box 6 (PAX6) (AID 2282956); settings: HepG2 CIS-FACTORIAL PAX6 reporter transcription, RNA readout; actives raise or lower the signal
Sequence of Paired box protein Pax-6 (Homo sapiens) (P26367 whole entry, looked up): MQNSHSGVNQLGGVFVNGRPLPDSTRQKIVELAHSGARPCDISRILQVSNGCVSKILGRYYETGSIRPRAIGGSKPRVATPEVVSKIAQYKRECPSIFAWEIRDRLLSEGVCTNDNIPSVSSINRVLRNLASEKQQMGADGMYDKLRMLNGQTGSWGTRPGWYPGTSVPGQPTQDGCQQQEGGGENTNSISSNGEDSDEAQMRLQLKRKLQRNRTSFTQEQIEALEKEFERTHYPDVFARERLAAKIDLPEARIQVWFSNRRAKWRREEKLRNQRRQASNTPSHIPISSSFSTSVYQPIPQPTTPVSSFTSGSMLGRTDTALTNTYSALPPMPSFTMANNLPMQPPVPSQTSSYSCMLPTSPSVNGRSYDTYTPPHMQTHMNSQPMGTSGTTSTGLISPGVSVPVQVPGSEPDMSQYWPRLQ
In short: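 HepG2 cells transiently transfected with cis-promoter-driven multiplexed reporter units sensing endogenous transcription factor activity; 24 h chemical exposure. Reporter mRNA quantified by RT-PCR, 6-FAM labelling, HpaI digestion and capillary electrophoresis; bidirectional fit versus DMSO baseline.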

[7] = ATG_PXRE_CIS: Attagene CIS-FACTORIAL HepG2 Assay for human Pregnane X Receptor Element (PXRE) (AID 2282957); settings: HepG2 Attagene CIS-FACTORIAL PXRE reporter, mRNA; actives raise or lower the signal
In short: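 Transiently transfected HepG2 cells were dosed and incubated for 24 h. RNA was then isolated, DNase-treated, reverse-transcribed and reporter sequences amplified. Labeled, HpaI-digested fragments were quantified by capillary electrophoresis against DMSO.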

[8] = ATG_Sox_CIS: Attagene CIS-FACTORIAL HepG2 Assay for human SRY-box transcription factor (SOX) (AID 2282960); settings: HepG2 Attagene cis-factorial SOX reporter, mRNA; actives raise or lower the signal
In short: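 Measures mRNA induction of a SOX1-associated reporter in HepG2 after 24 h dosing. Fluorescently labelled RT-PCR fragments are separated by capillary electrophoresis, and gain or loss relative to DMSO control is fitted.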

[9] = target: Transcription factor Sp1 (Homo sapiens) (UniProt P08047); assay: ATG_Sp1_CIS: Attagene CIS-FACTORIAL HepG2 Assay for human Specificity Protein 1 (Sp1) (AID 2282961); settings: HepG2 Sp1 cis-reporter transcription, actives raise or lower the signal
Sequence of Transcription factor Sp1 (Homo sapiens) (P08047 whole entry, looked up): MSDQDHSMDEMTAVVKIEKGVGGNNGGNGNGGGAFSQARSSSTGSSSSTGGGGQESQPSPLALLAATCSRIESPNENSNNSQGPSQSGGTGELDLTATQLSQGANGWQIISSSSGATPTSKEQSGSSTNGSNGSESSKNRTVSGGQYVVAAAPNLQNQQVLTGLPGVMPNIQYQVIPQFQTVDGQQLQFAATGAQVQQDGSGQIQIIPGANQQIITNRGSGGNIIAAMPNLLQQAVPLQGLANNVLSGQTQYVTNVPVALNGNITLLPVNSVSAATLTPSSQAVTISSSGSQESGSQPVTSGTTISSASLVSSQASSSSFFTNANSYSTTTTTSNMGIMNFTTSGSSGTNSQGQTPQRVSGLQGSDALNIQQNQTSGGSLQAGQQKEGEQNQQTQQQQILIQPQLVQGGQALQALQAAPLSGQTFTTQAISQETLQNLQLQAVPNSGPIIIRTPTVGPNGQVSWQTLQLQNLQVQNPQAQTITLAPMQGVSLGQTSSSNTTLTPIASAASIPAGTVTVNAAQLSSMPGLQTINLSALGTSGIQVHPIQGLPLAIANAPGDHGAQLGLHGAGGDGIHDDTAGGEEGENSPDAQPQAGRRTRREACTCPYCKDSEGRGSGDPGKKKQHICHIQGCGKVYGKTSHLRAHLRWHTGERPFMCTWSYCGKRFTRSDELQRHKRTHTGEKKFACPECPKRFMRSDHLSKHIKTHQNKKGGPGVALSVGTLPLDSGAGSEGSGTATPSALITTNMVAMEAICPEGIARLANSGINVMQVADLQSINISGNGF
In short: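 Cells: HepG2, transiently transfected with cis-regulated multiplexed reporters. Exposure: 24 h. Detection: reporter transcripts amplified, fluorescently labeled, restriction-digested and sized by capillary electrophoresis. Analysis: bidirectional fit relative to DMSO.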

[10] = ATG_SREBP_CIS: Attagene CIS-FACTORIAL HepG2 Assay for human Sterol Regulatory Element Binding (SREBP) (AID 2282962); settings: HepG2 Attagene cis-factorial SREBP reporter, mRNA; actives raise or lower the signal
In short: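 HepG2 cells transiently transfected with multiplexed cis-promoter reporter units sensing endogenous transcription factors; reporter mRNA measured 24 h after dosing by RT-PCR, 6-FAM labeling, HpaI digestion and capillary electrophoresis. Bidirectional fit versus DMSO.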

[11] = target: Signal transducer and activator of transcription 3 (Homo sapiens) (UniProt P40763); assay: ATG_STAT3_CIS: Attagene CIS-FACTORIAL HepG2 Assay for human Signal Transducer and Activator of Transcription 3 (STAT3) (AID 2282963); settings: HepG2, Attagene cis-factorial STAT3 reporter transcription; actives raise or lower the signal
Sequence of Signal transducer and activator of transcription 3 (Homo sapiens) (P40763 whole entry, looked up): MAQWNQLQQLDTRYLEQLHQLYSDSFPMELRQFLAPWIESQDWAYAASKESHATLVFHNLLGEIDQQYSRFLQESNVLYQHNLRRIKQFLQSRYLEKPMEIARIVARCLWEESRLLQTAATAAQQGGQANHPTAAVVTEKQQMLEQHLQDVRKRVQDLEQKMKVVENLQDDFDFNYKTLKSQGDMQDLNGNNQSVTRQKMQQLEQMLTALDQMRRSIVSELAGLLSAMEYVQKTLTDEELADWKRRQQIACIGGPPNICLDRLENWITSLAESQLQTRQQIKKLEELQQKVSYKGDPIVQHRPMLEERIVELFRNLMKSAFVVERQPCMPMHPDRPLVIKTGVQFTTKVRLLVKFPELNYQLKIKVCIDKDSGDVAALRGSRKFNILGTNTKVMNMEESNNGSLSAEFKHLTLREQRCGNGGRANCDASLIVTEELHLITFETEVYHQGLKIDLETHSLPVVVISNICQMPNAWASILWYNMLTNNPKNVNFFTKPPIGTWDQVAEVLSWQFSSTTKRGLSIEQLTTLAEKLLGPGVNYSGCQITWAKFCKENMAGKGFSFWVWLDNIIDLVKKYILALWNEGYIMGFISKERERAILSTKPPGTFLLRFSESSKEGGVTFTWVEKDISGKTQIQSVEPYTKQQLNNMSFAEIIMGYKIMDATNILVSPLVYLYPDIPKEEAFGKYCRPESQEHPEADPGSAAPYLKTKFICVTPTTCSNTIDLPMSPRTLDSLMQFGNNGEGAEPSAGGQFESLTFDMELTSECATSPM
In short: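 HepG2 cells transiently transfected with cis-element-driven multiple reporter transcription units; after 24 h chemical exposure, reporter mRNA measured by RT-PCR, 6-FAM primer-extension labelling, HpaI digestion and capillary electrophoresis. Bidirectional fitting versus DMSO baseline.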

[12] = ATG_TA_CIS: Attagene CIS-FACTORIAL HepG2 Assay for human TA Basal Promoter (AID 2282964); settings: HepG2 Attagene CIS-factorial TA basal promoter reporter; actives raise or lower the signal
In short: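 Background-control readout: TA basal promoter reporter mRNA, fitted in both directions relative to DMSO. Measured by RT-PCR and capillary electrophoresis 24 hours after treating HepG2 human liver cells transiently carrying multiplexed cis-regulated reporter constructs.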

[13] = ATG_TCF_b_cat_CIS: Attagene CIS-FACTORIAL HepG2 Assay for human T-Cell-Factor with beta-catenin (TCF/b-cat) (AID 2282965); settings: HepG2 TCF/beta-catenin cis-reporter transcription, actives raise or lower the signal
In short: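 In this cis-format system, transfected HepG2 cells report endogenous transcription factor activity. Readout after 24 h exposure is reporter transcript abundance from RT-PCR and capillary electrophoresis, analysed for gain or loss of signal versus DMSO.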

[14] = ATG_TAL_CIS: Attagene CIS-FACTORIAL HepG2 Assay for human TAL Basal Promoter (AID 2282966); settings: HepG2 Attagene cis-factorial TAL promoter reporter; actives raise or lower the signal;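 note: background control endpoint measuring basal TAL promoter reporter mRNA not a specific factor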
In short: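 Readout: reporter mRNA, fluorescence by CE. System: HepG2, transient multi-reporter transfection, endogenous TF activity. Exposure: 24 h. Analysis: bidirectional, DMSO-normalized; background control.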

[15] = ATG_GRE_CIS: Attagene CIS-FACTORIAL HepG2 Assay for human Glucocorticoid Response Elements (GRE) (AID 2282947); settings: HepG2 GRE cis-reporter, Attagene multiplex mRNA; actives raise or lower the signal
In short: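 HepG2 cells transiently transfected with multiple cis-promoter reporter units measure endogenous TF activity; 24 h compound exposure. Reporter mRNA quantified by RT-PCR, FAM labelling, HpaI digestion and capillary electrophoresis; bidirectional fit vs DMSO baseline.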

[16] = target: Hypoxia-inducible factor 1-alpha (Homo sapiens) (UniProt Q16665); assay: ATG_HIF1a_CIS: Attagene CIS-FACTORIAL HepG2 Assay for human Hypoxia Inducible Factor 1 (HIF1A) (AID 2282951); settings: HepG2 Attagene cis-factorial HIF1a reporter transcription; actives raise or lower the signal
Sequence of Hypoxia-inducible factor 1-alpha (Homo sapiens) (Q16665 whole entry, looked up): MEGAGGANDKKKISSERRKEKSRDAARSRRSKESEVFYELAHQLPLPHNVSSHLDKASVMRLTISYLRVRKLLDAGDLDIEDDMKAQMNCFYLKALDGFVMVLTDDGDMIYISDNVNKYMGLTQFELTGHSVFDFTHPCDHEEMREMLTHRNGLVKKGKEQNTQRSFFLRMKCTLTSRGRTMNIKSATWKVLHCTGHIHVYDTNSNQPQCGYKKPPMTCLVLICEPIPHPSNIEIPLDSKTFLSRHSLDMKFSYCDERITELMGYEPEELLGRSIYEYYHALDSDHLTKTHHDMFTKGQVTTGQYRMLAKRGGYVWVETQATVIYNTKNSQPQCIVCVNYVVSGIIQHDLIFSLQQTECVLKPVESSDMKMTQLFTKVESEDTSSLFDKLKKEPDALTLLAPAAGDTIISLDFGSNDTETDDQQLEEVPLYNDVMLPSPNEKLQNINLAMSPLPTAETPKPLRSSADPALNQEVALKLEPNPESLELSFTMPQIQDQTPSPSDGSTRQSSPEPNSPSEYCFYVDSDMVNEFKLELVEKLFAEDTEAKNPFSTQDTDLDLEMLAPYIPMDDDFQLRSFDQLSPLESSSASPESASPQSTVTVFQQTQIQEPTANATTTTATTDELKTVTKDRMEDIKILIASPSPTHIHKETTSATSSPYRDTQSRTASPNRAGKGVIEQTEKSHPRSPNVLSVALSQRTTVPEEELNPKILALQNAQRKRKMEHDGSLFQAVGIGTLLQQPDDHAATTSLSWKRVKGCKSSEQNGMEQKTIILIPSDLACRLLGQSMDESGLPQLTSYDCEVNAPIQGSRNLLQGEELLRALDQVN
In short: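 Fluorescence intensity of capillary-separated, 6-FAM-labelled reporter amplicons gives mRNA induction in HepG2 cells carrying transfected cis-promoter reporter units; cells exposed 24 h, responses fitted up or down from DMSO.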

[17] = ATG_PBREM_CIS: Attagene CIS-FACTORIAL HepG2 Assay for human Phenobarbital-responsive Enhancer Module (PBREM) (AID 2282955); settings: HepG2 PBREM cis-reporter, Attagene multiplexed transcription; actives raise or lower the signal
In short: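 Cells were transfected with cis-element reporter units and treated for 24 h, after which RNA was extracted and reporter transcripts measured by RT-PCR and capillary electrophoresis.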

[18] = ATG_PPRE_CIS: Attagene CIS-FACTORIAL HepG2 Assay for human Peroxisome Proliferator-activated Response Element (PPRE) (AID 2282958); settings: HepG2 PPRE cis-element reporter, Attagene transcription factor profiling; actives raise or lower the signal
In short: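 In this cell-based multiplex, a PPRE cis element drives a reporter sequence in transiently transfected HepG2 cells. Following 24 h treatment, labeled cDNA amplicons are sized and quantified by capillary electrophoresis, with DMSO defining baseline.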

[19] = ATG_RORE_CIS: Attagene CIS-FACTORIAL HepG2 Assay for human RAR-related Orphan Receptor Element (RORE) (AID 2282959); settings: HepG2 Attagene cis-factorial RORE reporter, mRNA; actives raise or lower the signal
In short: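 Endogenous factor activity at a cis response element is read as reporter transcript levels in HepG2 cells, 24 h post-dose. Transcripts are quantified by RT-PCR with capillary electrophoresis, and data fitted in both directions against DMSO.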

[20] = target: Hepatocyte nuclear factor 6 (Homo sapiens) (UniProt Q9UBC0); assay: ATG_HNF6_CIS: Attagene CIS-FACTORIAL HepG2 Assay for human Hepatocyte Nuclear Factor 6 (HNF6) (AID 2282952); settings: HepG2 Attagene cis-factorial HNF6 reporter transcription; actives raise or lower the signal
Sequence of Hepatocyte nuclear factor 6 (Homo sapiens) (Q9UBC0 whole entry, looked up, the tested form may be a part): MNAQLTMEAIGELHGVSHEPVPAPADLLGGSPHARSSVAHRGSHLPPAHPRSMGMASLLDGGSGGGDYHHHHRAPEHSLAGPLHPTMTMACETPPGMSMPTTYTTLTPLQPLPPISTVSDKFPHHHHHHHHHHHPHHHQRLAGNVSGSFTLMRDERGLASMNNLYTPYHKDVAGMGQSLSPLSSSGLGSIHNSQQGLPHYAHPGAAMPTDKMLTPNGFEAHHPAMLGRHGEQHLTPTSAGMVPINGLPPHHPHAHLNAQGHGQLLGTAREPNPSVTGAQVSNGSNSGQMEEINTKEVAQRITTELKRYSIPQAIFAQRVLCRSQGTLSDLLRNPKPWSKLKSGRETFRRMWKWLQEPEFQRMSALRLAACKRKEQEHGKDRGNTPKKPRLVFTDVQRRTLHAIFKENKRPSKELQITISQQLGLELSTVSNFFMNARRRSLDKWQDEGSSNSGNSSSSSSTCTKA
In short: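 Reporter mRNA induction or loss in HepG2 after 24 h exposure; transient cis-MRTU transfection; fragments quantified by capillary electrophoresis; bidirectional analysis, DMSO as negative control.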

Measured: AC50

CN(C)[C@@H]1C(=O)C(C(N)=O)=C(O)[C@@]2(O)C(=O)C3=C(O)c4c(O)cccc4[C@@](C)(O)[C@H]3[C@H](O)[C@@H]12
inactive: [1] | [2] | [3] | [4] | [5] | [6] | [8] | [9] | [10] | [11] | [12] | [13] | [14]
active: [7] 65 µM and 26.5 µM and 34.9 µM

CCOP(=S)(Oc1cnc(C(C)(C)C)nc1)OC(C)C (stereo not given)
inactive: [15] | [1] | [2] | [3] | [16] | [6] | [18] | [8] | [11] | [12] | [13] | [14]
active: [5] 65.3 µM | [17] 21.2 µM | [7] 1.84 µM | [19] 13.1 µM | [9] 28.1 µM | [10] 23.2 µM

CCOP(=O)(SC(C)CC)N1CCSC1=O (stereo not given)
inactive: [1] | [2] | [3] | [16] | [20] | [4] | [5] | [17] | [6] | [18] | [19] | [8] | [9] | [10] | [11] | [12] | [13] | [14]
active: [7] 22.9 µM

CC(COc1ccc(Oc2ccccc2)cc1)Oc1ccccn1 (stereo not given)
active: [17] 13.8 µM | [7] 13.7 µM | [18] 15.1 µM | [19] 12.2 µM
inactive: [1] | [2] | [3] | [16] | [5] | [6] | [8] | [9] | [10] | [11] | [12] | [13] | [14]

S=C1NCCN1
inactive: [1] | [2] | [3] | [16] | [20] | [4] | [5] | [6] | [7] | [19] | [8] | [9] | [10] | [11] | [12] | [13] | [14]

CCc1cccc(C)c1N(C(=O)CCl)C(C)COC (stereo not given)
active: [17] 7.5 µM | [7] 0.603 µM
inactive: [1] | [2] | [3] | [16] | [4] | [5] | [6] | [8] | [9] | [10] | [11] | [12] | [13] | [14]

C[N+]1(C)CCCCC1
inactive: [1] | [2] | [3] | [16] | [4] | [5] | [17] | [6] | [7] | [18] | [19] | [8] | [9] | [10] | [11] | [12] | [13] | [14]

CCC(=O)Nc1ccc(Cl)c(Cl)c1
active: [7] 50 µM | [10] 50 µM
inactive: [1] | [2] | [3] | [16] | [20] | [4] | [5] | [17] | [6] | [19] | [8] | [9] | [11] | [12] | [13] | [14]

CSc1nnc(C(C)(C)C)c(=O)n1N
inactive: [15] | [1] | [2] | [3] | [16] | [4] | [5] | [17] | [6] | [7] | [19] | [8] | [9] | [10] | [11] | [12] | [13] | [14]
